The target of assay [1] is Cytochrome P450 3A7 (Homo sapiens) (UniProt P24462). In words: Cytochrome P450 family 3 subfamily A member 7 (CYP3A7) small molecule antagonists: luciferase biochemical qHTS assay (AID 1963596). Also: % is scaled to controls: 0 for no effect and ±100 for the full control effect; nearly all actives have a fitted effect of over 40% in size. The settings on record: P450-Glo CYP3A7 enzyme luminescence, 1 h; series mostly up to 57.4 µM. In a few lines:
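Compounds were screened in qHTS format for interference with CYP3A7 turnover of a proluciferin substrate. Reactions ran 1 h at room temperature after NADPH regeneration solution was added, then luciferin product was detected by luminescence.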

Assay [2] in a line: Viability qHTS for spleen associated tyrosine kinase inhibitor (SYKi) drug resistant MV4-11 cells (AID 1963824). Also: nearly all actives have a fitted effect of over 35% in size. Also: potency is read from the fitted curve at half-maximal effect. Particulars: SYKi-resistant MV4-11 viability, CellTiter-Glo, 72 h; series mostly up to 45 µM. The method in brief: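 CellTiter-Glo luminescence, read 10 min after reagent addition, reports viability after a 72 hr compound exposure. Cells are an MV4-11 line made resistant to SYK inhibition, seeded at 500 per well onto compound-containing plates.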

Assay [3] can be described thus: Quantitative highthroughput screen to assess conditional lethalithy of NOMO1 cells grown in RPMI1640 with dialyzed fetal bovine serum (RPMI+ds) (AID 1963877).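 Also: 100% = DMSO control wells and 0% = empty wells; nearly all actives have a fitted effect of over 30% in size.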 Particulars: NOMO1 in RPMI+dialyzed FBS viability, ATP luminescence, 48 h; series mostly up to 45.8 µM. The method in brief: (§1)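 Each medium arm—HPLM with 10% dialyzed FBS, or RPMI1640 with 5 mM glucose and 10% untreated or dialyzed FBS—was screened against an 11-point, 3-fold compound titration for 48 h at 37 °C, with CellTiter-Glo luminescence as endpoint.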

Assay [4] can be described thus: Quantitative highthroughput screen to assess conditional lethalithy of NOMO1 cells grown in Human Plasma-Like Medium with dialyzed fetal bovine serum (HPLM+ds) (AID 1963878).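 Also: 100% = DMSO wells and 0% = empty wells on each plate; nearly all actives have a fitted effect of over 35% in size.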 The settings on record: NOMO1 AML cells in HPLM+ds, CellTiter-Glo viability, 48 h; series mostly up to 45.8 µM. In a few lines: as §1
(In ATP-based viability assays light output follows the ATP content of the culture.)

Assay [5] in a line: Quantitative highthroughput screen to assess conditional lethalithy of P12 Ichikawa cells grown in Human Plasma-Like Medium with dialyzed fetal bovine serum (HPLM+ds) (AID 1963879). Also: nearly all actives have a fitted effect of over 35% in size. Also: potency is read from the fitted curve at half-maximal effect. The settings on record: ATP luminescence, 48 h; Potency: viability; series mostly up to 45.8 µM. In a few lines: as §1
Assay [6] in a line: Quantitative highthroughput screen to assess conditional lethalithy of P12 Ichikawa cells grown in RPMI1640 with untreated serum (RPMI+s) (AID 1963881).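 Also: 100% = DMSO wells and 0% = empty wells without cells; nearly all actives have a fitted effect of over 35% in size.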 The settings on record: ATP luminescence, 48 h; Potency: viability; series mostly up to 45.8 µM. In a few lines: as §1
The nature of assay [7]: Quantitative highthroughput screen to assess conditional lethalithy of SEM cells grown in Human Plasma-Like Medium with dialyzed fetal bovine serum (HPLM+ds) (AID 1963882). Also: nearly all actives have a fitted effect of over 35% in size. Also: potency is read from the fitted curve at half-maximal effect. The settings on record: SEM B-ALL cells in HPLM+ds, CellTiter-Glo viability, 48 h; series mostly up to 45.8 µM. In a few lines:
as §1

Assay [8] is described as follows: Quantitative highthroughput screen to assess conditional lethalithy of SEM cells grown in RPMI1640 with unreated serum (RPMI+s) (AID 1963883). Also: nearly all actives have a fitted effect of over 35% in size. Also: potency is read from the fitted curve at half-maximal effect.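 As to Viability: 100% = DMSO wells and 0% = empty wells without cells.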 Particulars: SEM B-ALL cells, CellTiter-Glo viability, 48 h; series mostly up to 45.8 µM. The method in brief:
as §1

Assay [9] in a line: Quantitative highthroughput screen to assess conditional lethalithy of SEM cells grown in RPMI1640 with dialyzed fetal bovine serum (RPMI+ds) (AID 1963884). Also: nearly all actives have a fitted effect of over 35% in size. Also: potency is read from the fitted curve at half-maximal effect.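 As to Viability: 100% = DMSO control wells and 0% = empty wells without cells.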 The settings on record: SEM B-ALL cells, RPMI+dialyzed FBS, CellTiter-Glo viability, 48 h; series mostly up to 45.8 µM. The method in brief:
as §1

Assay [10] in a line: Cellular viability qHTS for adrenocortical cancer (ACC) cell line SW-13 (AID 1963989).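 Also: cells grown in serum-free medium with ITS supplement; % is scaled to controls: 0 for no effect and ±100 for the full control effect; nearly all actives have a fitted effect of over 65% in size.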 Particulars: SW-13 ACC cells viability, CellTiter-Glo, 48 h; activity (max response): stronger effect = lower value. The method in brief: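 Viability was read as CellTiter-Glo luminescence after 48 h compound treatment (up to 46 uM final) of SW-13 cells grown serum-free; titration curves were fit with a four-parameter logistic model to give IC50 and efficacy.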
For orientation: Quantitative high-throughput screening tests each substance at several concentrations.

Assay [11] is described as follows: Cellular viability qHTS for adrenocortical cancer (ACC) cell line NCI-H295R (AID 1963990). Also: nearly all actives have a fitted effect of over 60% in size. Also: potency is read from the fitted curve at half-maximal effect.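 As to activity change, negative = viability loss: 0% = DMSO only wells and -100% = full killing with cytotoxic reference compound.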 Particulars: CellTiter-Glo ATP luminescence, 48 h; series mostly up to 46.1 µM. The method in brief: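 CellTiter-Glo ATP luminescence, read 48 h after compound addition, measured viability of NCI-H295R adrenocortical cells grown serum-free with ITS. Final concentrations spanned up to 46 uM. Data normalized to DMSO and doxorubicin, fitted for IC50 and maximal response.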

Assay [12] in a line: Quantitative highthroughput screen to assess conditional lethalithy of NOMO1 cells grown in RPMI1640 with untreated serum (RPMI+s) (AID 1963876). The settings on record: NOMO1 AML cells in RPMI+serum, CellTiter-Glo viability, 48 h; series mostly up to 45.8 µM. The method in brief:
as §1

Assay [13] is described as follows: Quantitative highthroughput screen to assess conditional lethalithy of P12 Ichikawa cells grown in RPMI1640 with dialyzed fetal bovine serum (RPMI+ds) (AID 1963880). The settings on record: ATP luminescence, 48 h; Potency: P12-Ichikawa viability; series mostly up to 45.8 µM. In a few lines:
as §1

Several values for one entry are separate records, joined by “and”; a condition that tells them apart may be missing. Equal entries are not always repeated. Results filed as inconclusive are left out. Unmarked numbers belong to inactive results. Activity calls are given as the source filed them. Calls follow the shape of the dose curve; as a rule, active = well fitted curve in the direction sought with a large enough effect; inconclusive = small, poorly fitted or top-dose-only effect, or another doubt; inactive = no such curve, though single readings can be large; an effect the other way counts as inactive or inconclusive.

Cytochrome P450 3A7 (Homo sapiens), sequence (P24462 whole entry, looked up): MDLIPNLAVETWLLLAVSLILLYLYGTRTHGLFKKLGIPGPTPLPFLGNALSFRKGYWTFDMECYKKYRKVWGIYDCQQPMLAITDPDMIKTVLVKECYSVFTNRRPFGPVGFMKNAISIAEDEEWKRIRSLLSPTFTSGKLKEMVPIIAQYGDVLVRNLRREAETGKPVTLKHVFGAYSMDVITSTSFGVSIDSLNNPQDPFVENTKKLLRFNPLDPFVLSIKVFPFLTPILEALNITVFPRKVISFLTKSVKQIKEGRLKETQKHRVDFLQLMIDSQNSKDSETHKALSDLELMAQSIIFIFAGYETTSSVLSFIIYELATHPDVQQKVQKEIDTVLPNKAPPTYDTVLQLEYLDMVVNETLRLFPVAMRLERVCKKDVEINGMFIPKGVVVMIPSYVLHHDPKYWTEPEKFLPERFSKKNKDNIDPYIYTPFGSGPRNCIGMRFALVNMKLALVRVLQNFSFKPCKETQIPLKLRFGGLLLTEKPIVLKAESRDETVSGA

For the compound `N[C@@H](C(=O)N[C@@H]1C(=O)N2C(C(=O)O)=C(Cl)CS[C@H]12)c1ccccc1`, the activity change, negative = inhibition in assay [1] was -8.83% [at 11.5 µM]. Further, the Potency in [2] was 686 nM (active). For the same compound, the Potency entry in assay [3], in [4], in assay [5], in assay [6], in assay [7] and in assay [8] was “inactive” in each case. Further, the Potency entry in assay [9] is “inactive”. Moreover, the activity (max response) in [10] was 7.53%. Moreover, the activity change, negative = viability loss in [11] is -18.4% [at 9.17 µM].
`Cc1cc(C2CCCCC2)n(O)c(=O)c1`: the Potency result in assay [1] was “inactive”. Moreover, the Potency in assay [2] is 2.59 µM (active) and 3.35 µM (active) and 3.72 µM (active); in assay [7], 13200 nM (active); in assay [8], 11800 nM (active); in assay [9] it was 13200 nM (active); in assay [11], 2000 nM (active).
For the compound `CC(=O)Nc1ccc(C(=O)O)cc1`, the Potency entry in assay [1] and in assay [2] was “inactive” throughout. Moreover, the activity (max response) in assay [10] was 11.7%.
`CNS(=O)(=O)Cc1ccc2[nH]cc(CCN(C)C)c2c1`: the Potency entry in assay [1], in assay [2], in assay [12], in assay [3], in assay [4] and in assay [5] was “inactive” throughout. The Potency result in assay [13], in [7], in assay [8] and in assay [9] was “inactive” throughout. For the same compound, the activity (max response) in [10] was 3.13%.
As for `Nc1ncn([C@H]2C[C@H](O)[C@@H](CO)O2)c(=O)n1`, the Potency entry in assay [1] and in [11] was “inactive” in each case. In addition, the Potency in assay [2] was 4680 nM (active); in assay [7] it was 2960 nM (active); in assay [8], 2640 nM (active). Further, the activity (max response) in assay [10] is -13% and -6.12%.
With `COc1c(OCCCN2CCOCC2)ccc2c3n(c(=NC(=O)c4cnc(N)nc4)nc12)CCN3`, the Potency entry in assay [1] is “inactive”. Also, the Potency was 37.6 nM (active) and 241 nM (active) in assay [2]; 182 nM (active) in assay [5]; 2040 nM (active) in [8]; 237 nM (active) in [11].
Turning to `NC(=O)CC[C@@H](N)C(=O)O`, the Potency entry in assay [1] and in assay [2] was “inactive” each time. In assay [10], the activity (max response) is 12.6%.
`CCOCC(O)COc1ccc(NC(=O)CC[S+](C)C)cc1` (stereo unspecified): the Potency entry in [1], in assay [2], in [12], in assay [3], in assay [4] and in [5] was “inactive” throughout. For the same compound, the Potency result in [6], in assay [7], in [8], in assay [9] and in assay [11] was “inactive” in each case. Moreover, in assay [10], the activity (max response) is 1.78% and -20%.
For `O=C(O)C(=O)Nc1cccc(-c2nn[nH]n2)c1`, the Potency entry in assay [1], in [2] and in assay [11] was “inactive” throughout. The activity (max response) in [10] was 14.5% and 11%.

Source of the values: PubChem BioAssay (NCATS).
